Compound activity: PubChem BioAssay, National Center for Advancing Translational Sciences (NCATS)
This is a sample that favours compounds with a hit; in the whole collection about 19% have one here.
HepG2 viability – kills HepG2 cells in TGF-b inhibitor counter-screen. HepG2 CAGA-GFP viability, ATP luminescence, 18 h. Potency, µM (titrated, usually from 46.1 µM), without a hit: at the highest dose activity change, negative = cytotoxicity, hits mostly cytotoxic. hit rate 0.76% among 410,000; also: potency is read from the fitted curve at half-maximal effect
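CellTiter-Glo luminescence gave cytotoxicity after 18 hours at 37 degrees C. The cells were HepG2 CAGA-GFP in 1% FBS DMEM, stimulated with 500 pg/mL TGF-beta after compound addition. %Activity was normalised to no-cell wells (complete cell-killing) and DMSO (no toxicity), and curves were fitted and classified.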
DT40 TDP1 CPT – growth inhibition of DT40 Tdp1-/-;hTDP1 cells with camptothecin (screen for TDP1 inhibitors). AID 686979. Potency, µM (titrated, usually from 46.2 µM), for the others: at the highest dose activity change, negative = growth inhibition, usual class: inhibitors. chicken DT40 Tdp1-/-;hTDP1 cells + 20 nM CPT, ATP luminescence, 48 h. hit rate 12% among 420,000; also: potency is read from the fitted curve at half-maximal effect; % is scaled to controls: 0 for no effect and ±100 for the full control effect; nearly all actives have a fitted effect of over 55% in size
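Cell growth measured by CellTiter-Glo luminescence after a minimum 48 h, 37 C compound exposure with 20 nM CPT in Tdp1-knockout DT40 cells stably expressing hTDP1, seeded 400/well; qHTS titration format.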
TGFb SMAD3 inh – TGF-b pathway inhibition; HepG2 CAGA-GFP TGF-b/SMAD3 reporter, GFP fluorescence, 18 h; TGF-beta stimulated, 500 pg/mL final; hit rate 1.2% among 410,000; Potency, µM (series often up to 46.1 µM), for inactives: at the highest dose activity, negative = inhibition, most hits filed as inhibitors; also: potency is read from the fitted curve at half-maximal effect; % is scaled to controls: 0 for no effect and ±100 for the full control effect; nearly all actives have a fitted effect of over 65% in size
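Read-out: total well GFP (ex488/em500-530) summed from mean per-cell fluorescence. Cells: HEPG2 CAGA-GFP, 1% FBS DMEM, 18 h at 37 degrees C with 500 pg/mL final TGF-beta. Unstimulated wells served as the full-inhibition control; stimulated DMSO wells = 0%.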
DT40 TDP1 no CPT – qHTS for Inhibitors of human tyrosyl-DNA phosphodiesterase 1 (TDP1): qHTS in cells in absence of CPT; DT40 Tdp1-/- hTDP1 cells, no CPT, ATP luminescence, 48 h; Potency, µM (series often up to 46.2 µM), for the others: at the highest dose activity change, negative = growth inhibition, usual class: inhibitors; hit rate 15% among 420,000; AID 686978, 2013; also: potency is read from the fitted curve at half-maximal effect; % is scaled to controls: 0 for no effect and ±100 for the full control effect; nearly all actives have a fitted effect of over 55% in size
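No-CPT arm: Tdp1-/-;hTDP1 DT40 cells (400/well) plus compounds, incubated ≥48 hr at 37 °C. Readout CellTiter-Glo luminescence.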
IL-1B inflam inh – inflammasome signaling inhibition, IL-1 beta readout; THP-1 LPS/ATP IL-1B secretion, AlphaLISA, 16 h; stronger effect = lower value; activity change, % at 57.5 µM; hit rate 4.7% among 360,000; in the data active = activity change below about -50%; inconclusive = mostly about -30% to -49%; also: % is scaled to controls: 0 for no effect and ±100 for the full control effect
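THP-1 cells pretreated 1 hr with compounds (up to 57.5 uM final), then stimulated with LPS (250 ng/mL final) plus ATP (1.25 mM final); secreted IL-1B measured by AlphaLISA after 16 hr, decreased signal indicating inhibition.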
TDP1 block – TDP1 (human) enzyme inhibition. recombinant TDP1, AlphaScreen DNA substrate cleavage. Potency, µM (doses to about 130 µM), for the others: top-dose activity change, negative = inhibition, hits mostly inhibitors. hit rate 0.28% among 350,000; also: potency is read from the fitted curve at half-maximal effect; % is scaled to controls: 0 for no effect and ±100 for the full control effect; nearly all actives have a fitted effect of over 40% in size
Target sequence (Q9NUW8 whole entry, looked up): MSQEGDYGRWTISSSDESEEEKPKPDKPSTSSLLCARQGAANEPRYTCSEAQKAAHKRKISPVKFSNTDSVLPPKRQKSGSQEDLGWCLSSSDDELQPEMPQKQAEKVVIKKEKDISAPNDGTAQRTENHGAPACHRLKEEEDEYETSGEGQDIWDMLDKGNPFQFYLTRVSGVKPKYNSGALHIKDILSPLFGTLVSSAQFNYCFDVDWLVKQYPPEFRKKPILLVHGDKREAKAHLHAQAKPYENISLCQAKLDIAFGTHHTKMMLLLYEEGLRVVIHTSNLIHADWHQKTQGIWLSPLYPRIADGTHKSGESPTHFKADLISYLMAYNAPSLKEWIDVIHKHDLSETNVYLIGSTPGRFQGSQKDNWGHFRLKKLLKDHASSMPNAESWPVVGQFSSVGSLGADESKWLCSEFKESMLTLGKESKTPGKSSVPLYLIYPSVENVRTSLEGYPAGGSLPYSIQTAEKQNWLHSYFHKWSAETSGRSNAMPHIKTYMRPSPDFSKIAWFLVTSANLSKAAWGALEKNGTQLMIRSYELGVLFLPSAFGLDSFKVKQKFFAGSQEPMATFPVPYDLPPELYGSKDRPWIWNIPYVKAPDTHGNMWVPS
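Enzyme-compound mixtures sat 15 min at room temperature, followed by a 5 min reaction with 15 nM final substrate and 10 min with AlphaScreen beads. Recombinant human Tdp1 was used at 1 nM final.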
The depositor's hits bear a star; ? = inconclusive; . = no result given; [ ] = remark or other dose. Unless noted, calls follow the shape of the dose curve; as a rule, active = well fitted curve in the direction sought with a large enough effect; inconclusive = small, poorly fitted or top-dose-only effect, or another doubt; inactive = no such curve, though single readings can be large; an effect the other way counts as inactive or inconclusive.

SMILES	HepG2 viability	DT40 TDP1 CPT	TGFb SMAD3 inh	DT40 TDP1 no CPT	IL-1B inflam inh	TDP1 block
CCC(CC)CN1CCN=C1N(C)C	7%	-2%	8%	-13%	9	.
COc1ccc(N2CCN(C(=O)CSc3nnc(-c4cc5ccccc5cc4O)n3C)CC2)cc1	-27%	23µM*	?	18µM*	-11	6%
CN1CCN(C(=O)C2CCCN(c3ncnc4c3nc3n4CCCCC3)C2)CC1 (stereo not drawn)	6%	-10%	7%	17%	2	2%
O=C(NCc1ccc(Cl)cc1)N1CCN(Cc2ccccc2)CC1	4%	23µM*	-14%	?	-21	4%
Fc1cccc(CN2CCN3CCCC3C2C2CCCCC2)c1 (stereo not drawn)	-51%	?	46%	?	?	3%
O=C(O)c1ccc2c(=O)n3c(nc2c1)/C(=C/c1ccc(C(F)(F)F)cc1)CC3	-7%	-20%	-14%	2%	13	.
Cc1oc(-c2cccc(Cl)c2)nc1CSc1nncn2c1cc1occc12	-14%	27%	-27%	-2%	.	3%
Cc1ccc(Cn2c(=S)[nH]c3ccc(N4CCOCC4)cc3c2=O)o1	-104%	?	0%	16µM*	?	.
CCNc1ncc2nc(-c3ccc(F)cc3)c(=O)n(-c3ccc(OC)cc3)c2n1	.	0.73µM*	.	0.58µM*	.	.
O=C(Nc1nnc(S(=O)(=O)N2CCCc3ccccc32)s1)c1ccc(Cl)cc1	-41%	?	?	18µM*	.	3%
COc1ccc(C2=NC(C(F)(F)F)(C(F)(F)F)c3c(n(C)c(=O)n(C)c3=O)N2)cc1	-5%	15µM*	?	18µM*	-8	6%
O=C(CSc1nnc(-c2ccc(Cl)cc2)o1)N1CCc2ccccc21	-16%	5%	-6%	0%	.	2%
COc1cc(OC)cc(C(=O)OC(C)C(=O)NC2CCCc3ccccc32)c1 (stereo not drawn)	-24%	-25%	-7%	7%	0	0%
O=C(Nc1ccc(Br)c2ccccc12)c1ccc2ccccc2c1O	2%	8.2µM*	?	8.2µM*	-51*	8%
CCC(=O)Nc1c(S(=O)(=O)c2ccc(C)cc2)c2nc3ccccc3nc2n1C(C)c1ccccc1 (stereo not drawn)	24%	?	?	?	2	3%
CC1=NCCN1S(=O)(=O)c1cc([N+](=O)[O-])ccc1Cl	3%	1%	?	-13%	0	1%
CCCn1c2ccccc2c2cnn(CC(=O)Nc3cccc(C(=O)OCC)c3)c(=O)c21	2%	-22%	-1%	-20%	.	2%
OC(CNCc1ccc(F)cc1)(c1ccc(F)cc1)c1ccc(F)cc1	-81%	23µM*	-15%	?	-55*	1%
Cc1ccc(-c2cc(C(=O)N/N=C/c3c[nH]c4ccccc34)[nH]n2)cc1	-59%	2.3µM*	?	2.6µM*	0	5%
CN(Cc1ccccc1)c1nc(N)nc(Cl)c1C=O	-9%	-26%	-14%	?	-106*	9%
CCS(=O)(=O)c1nc(S(=O)(=O)c2ccc(C)cc2)c(NCCCOC)s1	-14%	-24%	2%	?	.	8%
Cc1ccnn1-c1ccc(C(=O)NCc2ccccc2CN2CCOCC2)cc1	0%	21µM*	11%	18µM*	-17	1%
C[C@@H]1CN([C@H](C)CO)S(=O)(=O)c2ccc(C3=CCCCC3)cc2O[C@H]1CN(C)C(=O)Cc1cccnc1	-16%	?	-7%	26µM*	-24	.
Cn1c(CNC(=O)c2ccccc2)nnc1SCC(=O)Nc1nccs1	0%	15µM*	-2%	?	33	5%
C[C@@H]1CN([C@H](C)CO)S(=O)(=O)c2ccc(Br)cc2O[C@H]1CN(C)C(=O)C1CCCCC1	6%	26µM*	27%	13µM*	11	.
SMILES	HepG2 viability	DT40 TDP1 CPT	TGFb SMAD3 inh	DT40 TDP1 no CPT	IL-1B inflam inh	TDP1 block
CCCCOC(=O)Oc1ccc2c(=O)c(Oc3cccc(C)c3)coc2c1	-37%	-10%	?	-16%	-2	-1%
CCC(=O)c1c[nH]c(C(=O)N2CCN(c3ccccc3)CC2)c1	-12%	10%	49%	-14%	9	5%
O=C(Nc1ccc(Cl)cc1)c1ccc2c(=O)n3c(nc2c1)CCCCC3	-29%	?	-1%	?	29	.
CCC(C(=O)OCC(=O)c1c(N)n(CC(C)C)c(=O)n(C)c1=O)c1ccccc1 (stereo not drawn)	-23%	21µM*	-24%	23µM*	-12	.
COc1c(Br)cc(Br)cc1C(=O)Nc1ccccc1N1CCCC1	-5%	?	-15%	?	8	.
CC1Cc2nc(SCC(=O)Nc3ccc(F)cc3)n(C)c(=O)c2S1 (stereo not drawn)	-3%	23µM*	-10%	?	-11	-4%
O=C(NCCCN1CCOCC1)c1ccc2nc(Cc3cccc(Cl)c3)oc2c1	-26%	-21%	5%	-22%	-2	7%
Cc1ccc(C(=O)Nc2ccccc2Oc2ccccc2)o1	-5%	-23%	6%	14%	19	.
O=C(Nc1ccccc1)N1CCN(C(=O)c2nsc3ccccc23)CC1	-15%	-7%	-24%	-21%	.	5%
COc1cc(O)c(CC=C(C)C)c(O)c1C(=O)CCc1ccc(O)cc1	-93%	21µM*	?	21µM*	8	.
CCCc1nc(SCC(=O)Nc2ccc(N3CCOCC3)cc2)c2ccccc2n1	-12%	?	8%	5.2µM*	3	5%
Cc1nc2c(cnn2-c2ccccc2Cl)c(=O)n1-c1ccc(C(C)C)cc1	-27%	?	-12%	21µM*	17	0%
c1coc(CNc2nc(-c3cccs3)nc3ccccc23)c1	.	.	.	.	.	1%
COCCn1c(SCc2ccc(C)cc2)nc2c1c(=O)[nH]c(=O)n2C	146%	-4%	27%	-28%	5	.
O=C(O)C1OC1(c1ccccc1Cl)c1ccccc1Cl (stereo not drawn)	-3%	2%	?	-3%	-14	.
Cc1ccc(S(=O)(=O)NNC(=O)c2cnn(-c3ccccc3)c2-n2cccc2)cc1	-12%	1.6µM*	0%	1.5µM*	-3	-1%
CC(C)(C)NC(=O)CN(Cc1ccco1)C(=O)CCC(=O)Nc1nccs1	-32%	0%	-1%	-2%	-10	9%
